From PubChem BioAssay AID1159580 (chemical genetic matrix, 2015)
Several values for one entry are separate records, joined by “and”; a condition that tells them apart may be missing. Equal values may be shown once. Among all 5,500 compounds or so, about 2,000 (36%) were called active. Inconclusive results (about 18%) are left out. Rule as the data show it: active = normalized growth mostly below about 0.91 (no sharp cut-off); inconclusive = no clear call, values can overlap the other calls; inactive = mostly above about 0.92. The list shows a part of the results.

Test: chemical genetic growth profiling, strain panel (AID 1159580);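 also: tested at 20 µM; growth read once vehicle control cultures reached saturation at 30 °C; 1 = growth at the plate median or of vehicle wells; lower values mean less growth of the strain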
Conditions: S. cerevisiae deletion strains, growth OD

Measured: normalized growth

COc1cc2c(cc1OC)[C@@H]1C(=O)c3ccc4oc(C(C)C)cc4c3O[C@@H]1CO2
inactive: locus YAL021C, strain ccr4, hits give low values 0.983 | locus YAL026C, strain drs2, hits give low values 0.995 | locus YAL030W, strain snc1, hits give low values 1 | locus YBL061C, strain skt5, hits give low values 0.995 | locus YBR009C, strain hhf1, hits give low values 0.992 | locus YBR021W, strain FUR4, hits give low values 1.01 | locus YBR023C, strain chs3, hits give low values 0.996 | locus YBR171W, strain sec66, hits give low values 0.999 | locus YBR229C, strain ROT2, hits give low values 1.01 | locus YBR231C, strain swc5, hits give low values 0.992 | locus YBR279W, strain paf1, hits give low values 0.996 | locus YCL011C, strain gbp2, hits give low values 0.97 | locus YCL016C, strain dcc1, hits give low values 0.993 | locus YCL029C, strain bik1, hits give low values 1.07 | locus YCL061C, strain MRC1, hits give low values 0.981 | locus YCL069W, strain vba3, hits give low values 1 | locus YCR088W, strain abp1, hits give low values 0.993 | locus YDL005C, strain med2, hits give low values 0.981 | locus YDL035C, strain GPR1, hits give low values 1.02 | locus YDL040C, strain nat1, hits give low values 0.989 | locus YDL074C, strain BRE1, hits give low values 1.04 | locus YDL101C, strain DUN1, hits give low values 1.01 | locus YDL185W, strain tfp1, hits give low values 1.01 | locus YDL192W, strain arf1, hits give low values 1.04 | locus YDR001C, strain nth1, hits give low values 0.979 | locus YDR069C, strain doa4, hits give low values 1.08 | locus YDR101C, strain arx1, hits give low values 1.02 | locus YDR137W, strain rgp1, hits give low values 0.992 | locus YDR150W, strain NUM1, hits give low values 1.02 | locus YDR159W, strain sac3, hits give low values 0.985 | locus YDR162C, strain NBP2, hits give low values 1.04 | locus YDR195W, strain ref2 0.982 | locus YDR297W, strain sur2, hits give low values 1.02 | locus YDR318W, strain mcm21, hits give low values 1.04 | locus YDR334W, strain swr1, hits give low values 0.977 | locus YDR335W, strain msn5, hits give low values 0.986 | locus YDR388W, hits give low values 1.02 | locus YDR392W, strain spt3, hits give low values 0.996 | locus YDR502C, strain sam2, hits give low values 1.03 | locus YEL003W, strain gim4, hits give low values 1.01 | locus YEL037C, strain rad23, hits give low values 0.995 | locus YEL061C, strain CIN8 (second series), hits give low values 0.984 | locus YER015W, strain faa2, hits give low values 0.99 | locus YER016W, strain bim1, hits give low values 0.971 | locus YER110C, hits give low values 1 | locus YER111C, strain swi4, hits give low values 0.977 | locus YER155C, strain BEM2 (second series), hits give low values 0.973 | locus YER155C, strain BEM2, hits give low values 1.02 | locus YER167W, strain BCK2, hits give low values 1.02 | locus YFR010W, strain ubp6, hits give low values 0.998 | locus YGL078C, strain dbp3, hits give low values 1.03 | locus YGL086W, strain mad1, hits give low values 1.02 | locus YGL167C, strain pmr1, hits give low values 0.982 | locus YGL173C, strain kem1, hits give low values 0.975 | locus YGL227W, strain vid30, hits give low values 0.982 | locus YGL240W, strain doc1, hits give low values 0.991 | locus YGL248W, strain PDE1, hits give low values 1.01 | locus YGL253W, strain hxk2, hits give low values 0.991 | locus YGR078C, strain PAC10, hits give low values 1.02 | locus YGR135W, strain pre9, hits give low values 1.08 | locus YGR252W, strain gcn5, hits give low values 1.01 | locus YHR013C, strain ard1, hits give low values 0.973 | locus YHR027C, strain rpn1, hits give low values 1 | locus YHR030C, strain SLT2, hits give low values 0.999 | locus YHR079C, strain IRE1 (second series), hits give low values 1 | locus YHR079C, strain IRE1, hits give low values 0.985 | locus YHR094C, strain hxt1, hits give low values 1.02 | locus YHR129C, strain ARP1, hits give low values 1.02 | locus YHR142W, strain chs7, hits give low values 1.01 | locus YHR200W, strain rpn10, hits give low values 1.03 | locus YIL066C, strain RNR3, hits give low values 1.02 | locus YIL073C, strain SPO22, hits give low values 1.06 | locus YIL125W, strain kgd1, hits give low values 1 | locus YIR030C, strain dcg1, hits give low values 1.05 | locus YJL092W, strain hpr5, hits give low values 0.968 | locus YJL095W, strain BCK1 (second series), hits give low values 1.01 | locus YJL095W, strain BCK1, hits give low values 1.04 and 0.981 | locus YJL115W, strain asf1, hits give low values 0.957 | locus YJL129C, strain trk1, hits give low values 0.974 | locus YJL134W, strain LCB3, hits give low values 1.01 | locus YJL154C, strain vps35, hits give low values 0.984 | locus YJL164C, strain tpk1, hits give low values 1.03 | locus YJL166W, strain qcr8, hits give low values 0.975 | locus YJL168C, strain set2, hits give low values 1.01 | locus YJL187C, strain SWE1 (second series), hits give low values 1.02 | locus YJR043C, strain POL32, hits give low values 1.02 | locus YJR066W, strain TOR1, hits give low values 0.907 | locus YKL009W, strain mrt4, hits give low values 0.918 | locus YKL068W, hits give low values 0.996 | locus YKL085W, strain MDH1 (second series), hits give low values 0.989 | locus YKL085W, strain MDH1, hits give low values 0.989 | locus YKL160W, strain elf1, hits give low values 0.99 | locus YKL190W, strain CNB1, hits give low values 1.02 | locus YKR001C, strain vps1, hits give low values 1.02 | locus YKR026C, strain gcn3, hits give low values 1 | locus YKR091W, strain srl3, hits give low values 0.984 | locus YLL001W, strain dnm1, hits give low values 0.972 | locus YLL026W, hits give low values 0.976 | locus YLL041C, strain sdh2, hits give low values 1.02 | locus YLR027C, strain aat2, hits give low values 0.999 | locus YLR039C, strain RIC1, hits give low values 1.1 | locus YLR058C, strain SHM2, hits give low values 1.01 | locus YLR102C, strain apc9, hits give low values 1.02 | locus YLR113W, strain HOG1, hits give low values 1.05 | locus YLR221C, strain rsa3, hits give low values 0.959 | locus YLR258W, strain gsy2, hits give low values 0.992 | locus YLR262C, strain YPT6 (second series), hits give low values 1.02 | locus YLR262C, strain YPT6, hits give low values 1.06 | locus YLR268W, strain sec22, hits give low values 1.02 | locus YLR320W, strain mms22, hits give low values 0.986 | locus YLR330W, strain CHS5, hits give low values 1.02 | locus YLR342W, strain FKS1 (second series), hits give low values 1.03 | locus YLR342W, strain FKS1, hits give low values 0.982 | locus YLR357W, strain rsc2, hits give low values 0.986 | locus YLR370C, strain arc18, hits give low values 0.981 | locus YLR371W, strain rom2, hits give low values 1.06 | locus YLR384C, strain iki3, hits give low values 0.993 | locus YLR418C, strain cdc73, hits give low values 1.01 | locus YML016C, strain PPZ1, hits give low values 1.02 | locus YML032C, strain rad52, hits give low values 1.01 | locus YML120C, strain ndi1, hits give low values 0.99 | locus YML124C, strain tub3, hits give low values 1.03 | locus YMR058W, strain fet3, hits give low values 0.968 | locus YMR078C, strain ctf18, hits give low values 1.02 | locus YMR125W, strain sto1, hits give low values 0.976 | locus YMR129W, hits give low values 0.985 | locus YMR205C, strain PFK2, hits give low values 0.987 | locus YMR223W, strain ubp8, hits give low values 1.01 | locus YMR231W, strain pep5, hits give low values 0.985 | locus YMR307W, strain GAS1, hits give low values 0.974 | locus YNL067W, strain RPL9B, hits give low values 1.02 | locus YNL071W, strain lat1, hits give low values 1.05 | locus YNL183C, strain NPR1, hits give low values 0.956 | locus YNL209W, strain ssb2, hits give low values 0.993 | locus YNL233W, strain BNI4, hits give low values 1.05 | locus YNL248C, strain rpa49, hits give low values 0.976 | locus YNL250W, strain rad50, hits give low values 1.02 | locus YNL271C, strain bni1, hits give low values 1.02 | locus YNL298W, strain CLA4, hits give low values 1.03 | locus YNL307C, strain MCK1, hits give low values 1.03 | locus YNL322C, strain KRE1 (second series), hits give low values 1 | locus YNL322C, strain KRE1, hits give low values 1.01 | locus YNR049C, strain mso1, hits give low values 0.982 | locus YNR052C, strain pop2, hits give low values 1.01 | locus YOL006C, strain TOP1, hits give low values 1.11 | locus YOL012C, strain htz1 0.869 | locus YOL147C, strain pex11, hits give low values 1.04 | locus YOR001W, strain rrp6, hits give low values 0.979 | locus YOR061W, strain CKA2, hits give low values 1.02 | locus YOR069W, strain VPS5, hits give low values 1.01 | locus YOR070C, strain gyp1, hits give low values 0.987 | locus YOR080W, strain dia2, hits give low values 0.965 | locus YOR083W, strain WHI5, hits give low values 0.987 | locus YOR106W, strain vam3, hits give low values 0.991 | locus YOR136W, strain idh2, hits give low values 1 | locus YOR144C, strain elg1, hits give low values 1.02 | locus YOR184W, strain ser1, hits give low values 1.05 | locus YOR231W, strain MKK1, hits give low values 0.975 | locus YOR265W, strain rbl2, hits give low values 1 | locus YOR270C, strain vph1, hits give low values 1.07 | locus YOR290C, strain snf2, hits give low values 0.978 | locus YOR316C, strain cot1, hits give low values 1 | locus YPL051W, strain arl3, hits give low values 0.985 | locus YPL078C, strain atp4, hits give low values 0.989 | locus YPL106C, strain sse1, hits give low values 1.03 | locus YPL240C, strain hsp82, hits give low values 1 | locus YPL256C, strain CLN2, hits give low values 0.988 | locus YPR119W, strain clb2, hits give low values 1.01 | locus YPR141C, strain kar3, hits give low values 1.06 | locus YPR163C, strain tif3, hits give low values 1.02 | locus YPR167C, strain met16, hits give low values 1.05 | strain wtn01, hits give low values 1.04
